Our source for the INHIBITION values is ChEMBL document CHEMBL4513216, “Probing the Open Global Health Chemical Diversity Library for Multistage-Active Starting Points for Next-Generation Antimalarials” (ACS Infect Dis, 2020).

Out of some 69,000 compounds screened, about 8,600 (12%) showed an effect of 50% or more. For the sample, strong results were picked, then their nearest neighbours and some compounds at random.

The test system of the test is Plasmodium berghei. Kind of test: Screen against P. berghei liver stage (PbLuc), transformed with Luciferase, at 10uM. Type of test: functional, HepG2. Conditions: tested at 10 uM.
As to `Cc1nc(C2CCNC2)nc2c1CCC(=O)N2CC(C)C` (stereo unspecified), the INHIBITION is recorded as 25.65%.
In the case of `Cn1cc(Cl)cc1C(=O)N1CCN(CCc2cccs2)CC1` it was 23.73%; in that of `Cc1c(C(N)=O)sc2nc(C(F)(F)F)ccc12`, 54.5%.
In the case of `Cc1nc(-c2nnc[nH]2)sc1C(=O)N1CCCC1CC(C)(C)C` (stereo unspecified) it was -10.2%; in that of `CCN(Cc1ccc2cccc(O)c2n1)CC1CCCO1` (stereo unspecified), -13.5%; in that of `COCC1CN(Cc2ccccn2)Cc2cn(C)nc21` (stereo unspecified), 45.1%.
Regarding `CC(=O)N1C[C@H]2CC[C@@H](C1)N(S(=O)(=O)c1ccccc1Cl)C2`, the INHIBITION was -7.2%.
In the case of `Cc1csc(CNc2cccc(OCCN3CCCC3)c2)n1` it was 28%; in that of `c1cc(CN2CCCN(c3ccc4cc[nH]c4n3)CC2)ccn1`, 54.4%; in that of `Cn1c(C2CCCN2C(=O)c2cn(CCN)nn2)nc2ccccc21` (stereo unspecified), 28%.
In the case of `CN(Cc1cncnc1)[C@@H]1CN(C(=O)C2CC2)[C@@H]2CCCO[C@H]12` it was -7.7%; in that of `CCC[C@H]1CN(c2nccc(NCC)n2)C[C@@H]1NS(=O)(=O)N(C)C`, 48.7%; in that of `NC(=O)COc1ccc(CNCc2ccc(F)cc2F)cc1`, 6.8%.
In the case of `CCn1cc(NC(=O)NCCN2CCc3ccccc3C2)cn1` it was 17.5%; in that of `O=C(Nc1cccc(CNCc2cccs2)c1)C1CC1`, 20.5%.
`Cc1cnn(CCCNCc2csc(COc3ccccc3)n2)c1`: the INHIBITION was 30.2%.
In the case of `O=c1[nH]c(-c2ccccc2)nc2c1CCN(S(=O)(=O)N1CCCC1)C2` it was 9%; in that of `CC(C)c1noc(CCC(=O)NC2CCS(=O)(=O)C2)n1` (stereo unspecified), -12.2%; in that of `COc1c(Cl)cc(Cl)cc1CN1CCC(C(N)=O)C1` (stereo unspecified), -11.3%.
As to `Cc1cc(C)cc(NCCC(=O)NCc2cccnc2N(C)C)c1`, the INHIBITION stood at 23.7%.
The value for `Cn1nc(C(=O)NCc2cccnc2)c2c1CCS(=O)(=O)C2` was 73.9%; that for `CN(CCCO)Cc1cc(Cl)ccc1OCC(O)CN1CCCCCC1` (stereo unspecified) was -50.7%; that for `CCOc1nc2cnccc2n(CC(=O)NCCc2ccccc2)c1=O` was 33.9%.
Regarding `CCN(CC)C(=O)C1CCC2(CCNCC2)CO1` (stereo unspecified), the INHIBITION came to 2.79%.
For `COCC(=O)N1CCCC(c2noc3nc(C)cc(C(F)(F)F)c23)C1` (stereo unspecified), the INHIBITION was 24.4%.
In the case of `Cc1cc(C(=O)N2CCOC(c3nc(C)n[nH]3)C2)[nH]n1` (stereo unspecified) it was 28.5%; in that of `CN(CC1(CO)CC1)C(=O)C1CCC(=O)N(Cc2ccc(Cl)cc2)C1` (stereo unspecified), 70.4%.
In the case of `CN(C)CCO[C@H]1CN(Cc2ccco2)[C@@H]2COC[C@H]12` it was 30.3%.
The value for `O=C(Cc1ccccc1Cl)Nc1ccn(CCN2CCOCC2)n1` was 45.8%; that for `CNc1cncc(C2CCCN2C(=O)c2ccc3nc(C)[nH]c3c2)n1` (stereo unspecified) was 2.6%; that for `Cc1nc2cc(CNC(=O)C3CC(=O)N(CCN(C)C)C3)ccc2n1C` (stereo unspecified) was -4.35%.
On to `CC(C)(C)C(=O)N[C@H]1CC[C@H](Nc2nccc(-c3ccncc3)n2)C1`, for which the INHIBITION was determined as 18.7%.
In the case of `CCOc1cncc(N2CCN(c3ccccc3O)CC2)n1` it was 39.7%; in that of `CCc1ccc(CC(=O)N2CCN(c3nccn3C)CC2)cc1`, 27%; in that of `Cc1cc(C)nc(N2CCCC(C)(c3[nH]ncc3C(=O)N(C)C)C2)n1` (stereo unspecified), 53.1%.
The value for `CCc1cnc(CN(C(C)=O)C2CCN(CC(=O)N3CCCC3)C2)o1` (stereo unspecified) was 30.6%; that for `Fc1cccc(O[C@@H]2C[C@H]3CN(Cc4ccccn4)CCN3C2)c1` was 85.4%.
The value for `CC[C@H]1N(CC2CCC2)CCC[C@]12CCC(=O)N2Cc1ccncc1` was 19.8%.
In the case of `Cc1cc(N2CCCC(O)(CN(C)C)C2)c2cc3c(cc2n1)OCO3` (stereo unspecified), the INHIBITION turned out to be 11.6%.
As for `Cc1ccc(-c2nc(CN3CCOC(Cn4cccn4)C3)no2)cc1` (stereo unspecified), the INHIBITION amounted to -13.5%.
In the case of `c1cc2c(cc1CN1CC[C@H]3CO[C@H](CN4CCCC4)[C@H]3C1)OCO2` it was 10.5%.
The value for `Cc1cc(C(=O)N2CCCC(n3cncn3)C2)c(C)n1CC1CC1` (stereo unspecified) was -41.6%; that for `Fc1ccccc1Sc1ccccc1CNC1=NCCN1` was 75.7%.
As to `CCS(=O)(=O)N1C[C@@H](C(=O)NC(C)C)[C@@]2(Cc3ccccc3C(=O)N2)C1`, the INHIBITION worked out at -8.31%.
The value for `O=C(c1ccc2c(c1)[nH]c(=O)n2C1CCCC1)N1CCC1` was 21.1%; that for `CS(=O)(=O)Cc1ccc(Cl)c(NCc2noc(C3CC3)n2)c1` was 57.8%; that for `CC(=O)c1ccc(NC(=O)C(C)Cn2cc(Br)cn2)cc1` (stereo unspecified) was -37.6%.
The value for `CC(O)Cc1cn(CC2CCN(C3CCSCC3)CC2)nn1` (stereo unspecified) was 57.8%.
In the case of `Cc1cc(NC(=O)CNCc2csc(-c3ncccn3)n2)ccc1Cl` it was 18%; in that of `O=C(NC[C@]1(O)CCN(Cc2ccsc2)C[C@H]1O)c1c[nH]cn1`, -0.275%; in that of `CC(=O)N1CCc2c(nc(N(C)C)nc2NC(C)Cc2cccs2)C1` (stereo unspecified), 78.6%.
With `CC(=O)N1CCc2nc(N(C)C)nc(NCCc3ccccc3)c2CC1`, the INHIBITION is recorded as 79.7%.
The value for `Cc1n[nH]c(C)c1Sc1ccccc1NC(=O)N1CCOCC(O)C1` (stereo unspecified) was 25.4%.
The value for `Cc1nc2c(C#N)cnn2c(C)c1CCC(=O)N(C)C1CC1` was 28.5%; that for `COCCN(Cc1ccccc1Cl)c1nc(CCN)nc2ccccc12` was 47.3%; that for `CCc1nc(N)sc1C(=O)N1CCCC(CCc2ccccc2C)C1` (stereo unspecified) was 55.3%.
In the case of `CN(C)c1ccc(CNC(=O)Nc2ccc(S(C)(=O)=O)nc2)cc1` it was -24.75%.
For `CN1CCN(c2ccc(NCc3ccc(OC(F)(F)F)cc3)cn2)CC1`, the INHIBITION was 83.2%.
For `Cn1cc(CN2CC[C@H]3OCC[C@@H](C(=O)NC4CCCC4)[C@@H]3C2)cn1`, the INHIBITION was 10%.
As to `c1ccc(-n2ccc(CNC3CCc4ncnn4C3)n2)cc1` (stereo unspecified), the INHIBITION was 16.45%.
In the case of `Cc1ccn(CCC(=O)N2CCCC(Cc3cccnc3)C2)n1` (stereo unspecified), the INHIBITION is reported as 41.2%.
In the case of `CCOc1ccc(CNCCCn2ccnc2)cc1Cl`, the INHIBITION came out at -32.1%.
In the case of `CCN1CCN(C(=O)c2cccn2Cc2ccccc2)CC1` it was -4.94%.
The value for `CCN1C[C@@H]2C[C@H](C(=O)Nc3ccccc3)[C@H](C1)O2` was 1.94%; that for `Cc1csc2c(N3CCC(NCCCc4ccncc4)CC3)ncnc12` was 43.5%.
In the case of `CC(C)(C)NC(=O)COc1ccc(CNCc2ccccn2)cc1` it was -6.39%; in that of `Cc1nnc(NCc2ccccc2F)c(C#N)c1C`, 1.35%; in that of `Cc1ccsc1CN1CCc2c(nc(N3CCCCC3C)[nH]c2=O)C1` (stereo unspecified), 85.7%.
Take `Cc1nccn1CCC1CCN(c2ccncn2)CC1`: the INHIBITION was 35.8%.
The value for `CC(C)OCCCN(CC(=O)N1CCNCC1)C(=O)c1cccc(Cl)c1` was 25.9%.
In the case of `CC(C)(C)NC(=O)Cn1c(=O)n(Cc2ccco2)c2ncccc21` it was 61.9%; in that of `CN(C(=O)c1ccn(C)n1)[C@@H]1CCC[C@@H](Oc2ccccc2)[C@@H]1O`, 35.2%.
For `Cc1cnn(CCNCC(=O)NCCOc2ccc(Cl)cc2)c1`, the INHIBITION is listed as -0.96%.
In the case of `O=C1COc2ccc(C(=O)NS(=O)(=O)c3cc(F)ccc3F)cc2N1` it was 33.3%; in that of `COCCS(=O)(=O)NC(C)c1cccc(C)c1C` (stereo unspecified), 48.2%.
The value for `Cc1n[nH]c(C)c1C1COCCN1C(=O)c1ccc2c(c1)CCO2` (stereo unspecified) was 32.125%; that for `CCS(=O)(=O)CC(=O)Nc1ccccc1N1CCc2ccccc21` was 63.3%; that for `COc1ccc(C(=O)NCc2cc(N3CCOCC3)ncn2)o1` was 8.11%.
In the case of `Cc1ccccc1CN(CCN(C)C)Cc1ncc[nH]1` it was 3.96%.
For the compound `Cc1nc(-c2ccccc2)sc1CSCCS(C)(=O)=O`, the INHIBITION was 20.1%.
The value for `CC(C)c1ccc(/C=C/CC(=O)NC2CCS(=O)(=O)CC2)cc1` was 71.2%.
The value for `CC(=O)Nc1ccc(CN2C[C@@H]3CC[C@H]2CN(c2ncccn2)C3)cc1` was -8%; that for `CCn1ncc2c1C(COC)CN(Cc1cccnc1)C2` (stereo unspecified) was -67.6%; that for `CCCc1noc(CS(=O)(=O)CC(=O)NC(C)CCC)n1` (stereo unspecified) was 58.3%.
The value for `COc1cccc(CCC2CCCN(C(=O)c3ccc(=O)n(C)n3)C2)c1` (stereo unspecified) was 40.5%.
Regarding `CC1=N[C@@]2(CC[C@@H]3CN(C(=O)NCc4ccccc4C)C[C@@H]32)C(=O)N1`, the INHIBITION came to 28.7%.
The value for `COc1cc(F)c(NCc2nc3ccccc3n2C)cc1OC` was 59.8%.
In the case of `COCCN1CCN(CC2CCCCO2)CC1` (stereo unspecified), the INHIBITION was found to be 51.7%.
In the case of `Cc1cc2cc(C(=O)N3C[C@H](O)[C@]4(CCCO4)C3)ccc2o1`, the INHIBITION was determined as 15.9%.
As for `COc1cccc(N2CC3(CCN(Cc4nccn4C)C3)CC2=O)c1` (stereo unspecified), the INHIBITION is given as 40.4%.
The value for `Cc1cccc2c1OCCCC2NCc1nnc2n1CCCCC2` (stereo unspecified) was 86.8%.
In the case of `Cc1cc(C)c(CNC(=O)N(C)Cc2cccc(C#N)c2)c(=O)[nH]1` it was -3.7%; in that of `Cc1cnn(CCNCc2csc(-c3ccsc3)n2)c1`, -69.15%; in that of `CN(CCC(N)=O)Cc1cc(Br)cs1`, 24%.
In the case of `COc1ccc(CNCCC(=O)N2CCc3sccc3C2)cc1O` it was 76.2%; in that of `O=C(CCN1CCOC(CNc2cccnn2)C1)NC1CCCCC1` (stereo unspecified), 9.64%; in that of `Cc1cccc(-n2cc(CNc3ncnc4c3CCNCC4)cn2)c1`, 16%.
Take `Cc1ccc(CN2CCn3c(CNS(C)(=O)=O)nnc3C2)s1`: the INHIBITION stood at 50.9%.
Take `O=C(NCC1CC1)[C@H]1CN(Cc2nccs2)C[C@H]2OCC[C@@H]12`: the INHIBITION was found to be 17.7%.
The value for `Cc1nnc(-c2cccc(C#N)c2)n1C1CCN(C2CC2)C1=O` (stereo unspecified) was -25.7%; that for `CCN(CC)C(=O)CS(=O)(=O)c1cc(OC)c(OC)cc1C` was -48.3%; that for `CCOC(=O)Cn1c(=O)nc(N)c2c(-c3ccc(OC)cc3)csc21` was 18.3%.
Regarding `Cc1cc(C(=O)N2CCCN(Cc3nccn3C)CC2)no1`, the INHIBITION is 22.3%.
In the case of `CNC(=O)c1cccc(C2CNCCN2C(=O)c2cccc(F)c2)c1` (stereo unspecified) it was 44.8%.
In the case of `O=C(c1sccc1-n1cnnn1)N1CCC2(CCCCC2)CC1` it was 28.1%.
Take `COc1cccc(CC(=O)N2CC[C@@H]3[C@H](CC2)N(C)CCS3(=O)=O)c1`: the INHIBITION is reported as 45.4%.
